Rows were chosen to be rich in hits. Some 3.4% of all compounds tested hit in one or more screens of this group.
TEAD-YAP block – TEAD-YAP interaction inhibition, primary screen, TEAD-YAP interaction inhibitor project, luminescence, HEK-TIYL cells. TEAD-Gal4/YAP UAS-luciferase luminescence. inhibition, % at 9.12 µM. 1.4% of 640,000 active. AID 1259422, 2018; in the data active = inhibition above about 32%
MITF inh – MITF inhibitors, primary screen, biochemical, AlphaScreen, human | inhibition, % at 2.6 µM | Microphthalmia-associated transcription factor (Homo sapiens), O75030 | 0.91% of 650,000 active | AlphaScreen MITF homodimerization, bead proximity signal; in the data active = inhibition above about 50%
FBW7 act – FBW7 E3 ligase activators, primary screen, biochemical, AlphaScreen, human; 0.13% of 650,000 active; F-box/WD repeat-containing protein 7 (Homo sapiens), Q969H0; normalized activity (activation), % at 26.1 µM; AID 1259310, 2017; AlphaScreen FBW7–phospho-cyclin E peptide binding, activator screen; in the data active = normalized activity above about 1.9%;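 note: purified mutant Fbw7 with reduced substrate affinity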
GPR151 ag – activators of human GPR151, primary screen, cell-based, PathHunter beta-arrestin, luminescence; PathHunter beta-arrestin GPR151 cells; activation, % at 11.2 µM; G-protein coupled receptor 151 (Homo sapiens), Q8TDV0; 1% of 650,000 active; AID 1508602, 2020; in the data active = activation above about 4.9%
Of the large screens only hits and unclear results are named; the others gave an inactive call; ! = not active in a repeat.

Fc1cnc(Nc2ccc(-n3cnc(N4CCOCC4)n3)cc2)cc1-c1cn[nH]c1 (tested in a mixture with another compound)	TEAD-YAP block 36.0
O=c1cccc2n1CC1CC2CN(C(=S)Nc2ccc(OC(F)F)cc2)C1 (stereo not drawn)	none
COc1ccc(C[C@H]2NC[C@H](O)[C@H]2OC(C)=O)cc1	TEAD-YAP block 103
CCn1nc(/C=C\c2ccccc2)nc2c(=O)n(C)c(=O)nc1-2	TEAD-YAP block 40
O=C1NC(=S)N(c2ccc(Cl)cc2)C(=O)/C1=C\c1ccc([N+](=O)[O-])o1	MITF inh 68
Nn1ccnc1SCc1nc2ccccc2c(=O)n1-c1ccccc1Cl	none
O=C1NC(=O)N(c2ccc(Br)cc2)C(=O)/C1=C/c1ccc(O)cc1	none
COc1ccc(OC)c(CNCCc2c[nH]c3ccccc23)c1	MITF inh 65
CN(C)c1ccc(/C=C2/C(=O)NC(=S)N(Cc3ccco3)C2=O)cc1	MITF inh 76.2
COc1ccc(OC)c(N2C(=O)/C(=C\c3ccco3)C(=O)NC2=S)c1	MITF inh 79.1
CC(C)[C@@H]1NC(=O)[C@H](C)OC(=O)[C@@H](C(C)C)NC(=O)[C@@H](C(C)C)OC(=O)[C@H](C(C)C)NC(=O)[C@H](C)OC(=O)[C@@H](C(C)C)NC(=O)[C@@H](C(C)C)OC(=O)[C@H](C(C)C)NC(=O)[C@H](C)OC(=O)[C@@H](C(C)C)NC(=O)[C@@H](C(C)C)OC1=O	TEAD-YAP block 96
c1ccc2c(N3CCNCC3)cccc2c1	none
COC1CC=C2CCN3CCC4=C(CC(=O)OC4)[C@]23C1 (stereo partly drawn)	none
COc1cc(CN2CCN(c3ccccc3)CC2)cc(OC)c1O	none
CCCCCC[C@H]1C(=O)O[C@H](C)[C@H](NC(=O)c2cccc(NC=O)c2O)C(=O)O[C@@H](C)[C@@H]1OC(=O)CC(C)C	TEAD-YAP block 49.5
CCOc1ccc(-c2nc(CSCC(=O)N3CCC4(CC3)OCCO4)c(C)o2)cc1	TEAD-YAP block 53.0
COc1ccc(N2CCN(Cc3ccc(N(C)C)cc3)CC2)cc1	MITF inh 71.1
COCCOC(=O)C1=C(N)OC(C)=C(C(C)=O)C12C(=O)Nc1ccccc12 (stereo not drawn)	none
CCCOc1ccc(/C=C(/C)[N+](=O)[O-])cc1OC	TEAD-YAP block 37.2
Cc1cc(N(C)C)cc(C)[n+]1OC(=O)N(c1ccccc1)c1ccccc1	TEAD-YAP block 64.1
COc1ccccc1N1CCN(Cc2ccc(F)cc2)CC1	none
CN1CCN(c2ccc(C#N)cc2[N+](=O)[O-])CC1	none
O=C(c1ccccc1)c1cc(Br)ccc1NC(=O)c1cc2ccccc2oc1=O	none
C[C@H](N)[C@H](O)c1ccccc1	none
CC[N+](CC)=c1scc(-c2ccc([N+](=O)[O-])cc2)s1	TEAD-YAP block 48
CC(C)n1ccc(C(=O)Nc2cc3ccccc3oc2=O)n1	TEAD-YAP block 62.8
CC(C)CCCn1c(O)c(/C=C2\C=CC=N2)c(=O)[nH]c1=O	none
CC(N)[C@H](O)c1ccc(O)c(O)c1 (stereo partly drawn)	MITF inh 89
COc1cccc(CN2CCN(c3ccc(Cl)cc3)CC2)c1O	none
COc1cc(C)c(/C=C/[N+](=O)[O-])cc1C(C)C	TEAD-YAP block 37
CCN(CC(=O)Nc1ccc(C#N)c(Cl)c1)CC(=O)Nc1c(F)cccc1F	none
CCC1(C)CC2(CCO1)CNCCN2 (stereo not drawn)	none
COc1cccc(CN2CCN(c3ccc([N+](=O)[O-])cc3)CC2)c1	none
Cc1cncc2cccc(N3CCNCC3)c12	TEAD-YAP block 37.6
CC1=CC(=O)NP(=O)(Oc2ccc3ccccc3c2)N1 (stereo not drawn)	FBW7 act 1.9
COc1cccc(CN2CCN(CC(C)C)C(CCO)C2)c1OC (stereo not drawn)	none
N#Cc1ccc(NC(=O)c2ccc3c(c2)S(=O)(=O)N=C2CCCCCN23)cc1Cl	none
O=C1NC(=O)N(c2ccc(Br)cc2)C(=O)/C1=C/c1ccc(O)c(O)c1	MITF inh 90
CCC12CN3CCN(CC(C3)/C1=N/NC(N)=O)C2	none
CN/C(=C/[N+](=O)[O-])NCc1ccc(Cl)nc1	none
COC(=O)N1CCN(/C(N)=N/[N+](=O)[O-])CC1	none
CN1C(=O)[C@]23CC4=CC=C[C@H](O)[C@H]4N2C(=O)[C@@]1(CO)SS3	TEAD-YAP block 87.9
CC1=CC(=C2C(=O)NC(=S)NC2=O)C=C(C(F)(F)F)N1Cc1ccccc1	TEAD-YAP block 51.6
CN1CCCC1c1cccnc1N (stereo not drawn)	none

Bioassay records as filed in PubChem.
